For assay [1], the target named is Cellular tumor antigen p53 (Homo sapiens) (UniProt P04637). Put plainly: Primary qHTS for small molecule compounds that upregulate eGFP-tagged delta133p53alpha (in N-terminal) cells. (AID 2060322). Also: nearly all actives have a fitted effect of over 75% in size. Also: potency is read from the fitted curve at half-maximal effect.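 As to activation: series mostly up to about 56 µM; 0% = DMSO vehicle and 100% = reference activator.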 The note with it: NCI-H358 eGFP-delta133p53alpha fluorescence, 24 h; activation: stronger effect = higher value. The method in brief:
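NCI-H358 cells pre-induced 24 h with 10 ng/ml doxycycline to express N-terminal eGFP-delta133p53alpha, then dosed 24 h at 37C without doxycycline; fixed, Hoechst-stained, GFP intensity by laser scanning cytometry, normalized to DMSO (0%) and 57.5 uM 5-azacytidine (100%).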

A short description of assay [2]: qHTS for Inhibitors of the Aldehyde Dehydrogenase Family (ALDH1A2, ALDH1A3, ALDH2, ALDH3A1) (AID 2061307). Also: nearly all actives have a fitted effect of over 50% in size. As to Potency: test system not described further here; potency is read from the fitted curve at half-maximal effect. Background: Quantitative high-throughput screening tests each substance at several concentrations.
Assay [3] deals with Retinaldehyde dehydrogenase 3 (Homo sapiens) (UniProt P47895). Put plainly: qHTS for Inhibitors of the Aldehyde Dehydrogenase Family (ALDH1A3) Confirmatory screens (AID 2061311). Also: nearly all actives have a fitted effect of over 60% in size. Also: potency is read from the fitted curve at half-maximal effect.
The target is the same in assay [4]. Put plainly: qHTS for Inhibitors of the Aldehyde Dehydrogenase Family (ALDH1A3) Validation screen (AID 2061312). Also: nearly all actives have a fitted effect of over 45% in size. Also: potency is read from the fitted curve at half-maximal effect.
Assay [5] addresses Aldehyde dehydrogenase 1A1 (Homo sapiens) (UniProt P00352). Put plainly: qHTS for Inhibitors of the Aldehyde Dehydrogenase Family (ALDH1A1) Confirmatory screens (AID 2061316). Also: nearly all actives have a fitted effect of over 65% in size. Also: potency is read from the fitted curve at half-maximal effect.
The target in assay [6] is Aldehyde dehydrogenase, mitochondrial (Homo sapiens) (UniProt P05091). Nature of the assay: qHTS for Inhibitors of the Aldehyde Dehydrogenase Family (ALDH2) Primary screen (AID 2061308). Also: nearly all actives have a fitted effect of over 55% in size. Also: potency is read from the fitted curve at half-maximal effect.
In assay [7] the target is Retinaldehyde dehydrogenase 3 (Homo sapiens) (UniProt P47895). Nature of the assay: qHTS for Inhibitors of the Aldehyde Dehydrogenase Family (ALDH1A3) Primary screen (AID 2061315). Also: potency is read from the fitted curve at half-maximal effect.
Assay [8] addresses Retinal dehydrogenase 2 (Homo sapiens) (UniProt O94788). Nature of the assay: qHTS for Inhibitors of the Aldehyde Dehydrogenase Family (ALDH1A2) Confirmation screens (AID 2061314). Also: nearly all actives have a fitted effect of over 65% in size. Also: potency is read from the fitted curve at half-maximal effect.
Assay [9] is described as follows: BET inhibitor-based combinations targeting novel dependencies in MECOM-rearranged (r) AML: SET-2 cell line (AID 2202231). Also: nearly all actives have a fitted effect of over 35% in size. Also: potency is read from the fitted curve at half-maximal effect.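 As to viability: plate controls were DMSO treated cells for no effect and wells without cells for full effect.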 The note with it: SET-2 AML cells viability, CellTiter-Glo luminescence, 48 h; viability: stronger effect = lower value, concentration not given here. The method in brief: (§1)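 Here, 11-point titrations of each agent were applied to 500 seeded cells and incubated 48 hr; CellTiter-Glo signal, scaled against DMSO and empty wells, was integrated as AUC, then Z-scored within the individual line.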
(In ATP-based viability assays light output follows the ATP content of the culture.)

A short description of assay [10]: BET inhibitor-based combinations targeting novel dependencies in MECOM-rearranged (r) AML: OCI-AML3 cell line (AID 2202232).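 Also: series mostly up to about 46 µM; plate controls were DMSO vehicle wells for no effect and wells without cells for full effect; nearly all actives have a fitted effect of over 35% in size.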 The note with it: Potency: OCI-AML3 viability. In a few lines:
as §1

The nature of assay [11]: BET inhibitor-based combinations targeting novel dependencies in MECOM-rearranged (r) AML: MV-4-11 cell line (AID 2202233). Also: nearly all actives have a fitted effect of over 45% in size. Also: potency is read from the fitted curve at half-maximal effect. The method in brief: (§2)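 Normalized to DMSO and empty-well controls, the luminescence data from CellTiter-Glo after 48 hr drug exposure were fitted across 11 concentrations. Reported metrics are area under the dose-response curve and its Z-transformed form.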

Assay [12] in a line: BET inhibitor-based combinations targeting novel dependencies in MECOM-rearranged (r) AML: HNT-34 cell line (AID 2202234). Also: nearly all actives have a fitted effect of over 35% in size. Also: potency is read from the fitted curve at half-maximal effect. In a few lines:
as §2

Assay [13] in a line: BET inhibitor-based combinations targeting novel dependencies in MECOM-rearranged (r) AML: AML-191 cell line (AID 2202236;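 also: plate controls were vehicle wells for no effect and wells without cells for full effect; nearly all actives have a fitted effect of over 35% in size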). The method in brief: as §1
Assay [14] can be described thus: BET inhibitor-based combinations targeting novel dependencies in MECOM-rearranged (r) AML: AML-194 cell line (AID 2202237;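 also: plate controls were vehicle wells for no effect and wells without cells for full effect; nearly all actives have a fitted effect of over 40% in size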). The method in brief: as §1
The nature of assay [15]: BET inhibitor-based combinations targeting novel dependencies in MECOM-rearranged (r) AML: UCSD-AML1 cell line (AID 2202235).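 Also: series mostly up to about 46 µM; plate controls were DMSO vehicle wells for no effect and blank wells for full effect; nearly all actives have a fitted effect of over 40% in size.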 In a few lines:
as §2

Each structure is given as a SMILES string. Values joined by “and” are separate entries in the source; they are usually repeats but may differ in a detail not shown here. Identical values can stand only once. Results filed as inconclusive are left out. Values without a mark were called inactive. Active and inactive are the calls of the source. Calls follow the shape of the dose curve; as a rule, active = well fitted curve in the direction sought with a large enough effect; inconclusive = small, poorly fitted or top-dose-only effect, or another doubt; inactive = no such curve, though single readings can be large; an effect the other way counts as inactive or inconclusive.

Sequence of Cellular tumor antigen p53 (Homo sapiens) (P04637 whole entry, looked up): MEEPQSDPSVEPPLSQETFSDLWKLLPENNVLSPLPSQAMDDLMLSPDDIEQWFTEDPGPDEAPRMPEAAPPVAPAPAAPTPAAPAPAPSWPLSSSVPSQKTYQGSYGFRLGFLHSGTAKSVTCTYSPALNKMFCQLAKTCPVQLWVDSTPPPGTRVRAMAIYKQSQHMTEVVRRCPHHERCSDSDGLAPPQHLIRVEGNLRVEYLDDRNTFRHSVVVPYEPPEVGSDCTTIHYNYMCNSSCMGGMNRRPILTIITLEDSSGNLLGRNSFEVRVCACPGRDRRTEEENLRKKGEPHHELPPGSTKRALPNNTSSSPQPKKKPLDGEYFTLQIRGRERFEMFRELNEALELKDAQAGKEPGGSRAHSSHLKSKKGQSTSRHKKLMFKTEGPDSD

Turning to `Oc1ccc(O)cc1`, in assay [1], the activation is 17.5% and -0.402%. In addition, the Potency was 11.3 µM (active) in assay [2], 4.49 µM (active) in assay [3], 0.794 µM (active) in assay [4] and 11.3 µM (active) in assay [5].
For the compound `O=C(Nc1ccc(S(=O)(=O)C(F)(F)F)cc1)C1=CCN(c2ncccc2C(F)(F)F)CC1`, the activation in [1] is -1.91%. Also, the Potency entry in assay [2] and in assay [7] was “inactive” throughout. In [6], the Potency is 25.1 µM (active).
For `COc1ccc(CCO[C@@H]2O[C@H](CO[C@H]3OC[C@](O)(CO)[C@H]3O)[C@@H](OC(=O)/C=C/c3ccc(O)c(O)c3)[C@H](O[C@@H]3O[C@@H](C)[C@H](O)[C@@H](O)[C@H]3O)[C@H]2O)cc1OC`, the activation in assay [1] is 16%. For the same compound, the Potency entry in [2], in assay [6] and in assay [8] was “inactive” each time.
For the compound `O=C(/C=C/c1ccc(O)c(O)c1)O[C@@H]1[C@@H](O)[C@H](OC2CCCCC2O)O[C@H](CO)[C@H]1O` (some centres not stated), the activation in assay [1] was 2.29%. The Potency entry in [2] and in assay [8] was “inactive” each time. Also, the Potency was 5.51 µM (active) in [3] and 3.98 µM (active) in [7].
Take `NC(=Nc1ccc(CCNCc2cccc(Cl)c2)cc1)c1cccs1`: the activation in [1] is -11.9%. The Potency entry in assay [2], in [6] and in [7] was “inactive” in each case.
For `COc1ccc2c(OC)c3ccoc3nc2c1OC`, the activation in [1] was -3.05%. Moreover, the Potency in assay [2] is 28.2 µM (active); in assay [3] it was 4 µM (active); in assay [8], 0.896 µM (active); in [5], 2.83 µM (active). In [6], the Potency result was “inactive”.
In general, viability refers to a read-out of living cells in per cent, often relative to untreated cells. As for `Clc1ccc2ncc(-c3cccc(NC4CNC4)n3)n2c1`, the activation in [1] is 11%. In addition, the Potency entry in assay [2], in assay [6], in [3], in assay [7], in [10] and in assay [11] was “inactive” throughout. For the same compound, the Potency entry in assay [12], in assay [13] and in assay [14] was “inactive” in each case. In addition, the viability in assay [9] is 115%.
Regarding `OC[C@H]1O[C@@H](Oc2ccc(O)c3cccc(O)c23)[C@H](O)[C@@H](O)[C@@H]1O`, the activation in [1] is -13%. Moreover, the Potency was 7.83 µM (active) in assay [2], 0.985 µM (active) in assay [3], 2.47 µM (active) in assay [8] and 1.78 µM (active) in assay [7].
In the case of `O=C(c1c(F)ccc(NS(=O)(=O)N2CC[C@@H](F)C2)c1F)c1c[nH]c2ncc(-c3cnc(C4CC4)nc3)cc12`, in assay [1], the activation is 17%. Moreover, the Potency is 22.4 µM (active) in assay [2], 16.6 µM (active) in assay [9], 18.6 µM (active) in [11] and 5.9 µM (active) in assay [12]. Also, the Potency result in assay [6], in assay [8] and in assay [7] was “inactive” each time.
With `CC/C=C/C(O)C(O)C1=C(C)C(=O)C2(O1)C(=O)NC(OC)(C(=O)c1ccccc1)C2O` (configuration not stated), in assay [1], the activation is 15.3%. Also, the Potency entry in assay [2], in [6], in assay [8] and in assay [7] was “inactive” in each case.
As for `O=C(NCc1ccc(S(=O)(=O)c2cc(F)cc(F)c2)cc1)c1ccc2nccn2c1`, the activation in assay [1] is 17.2%. Moreover, the Potency in assay [2] was 10.1 µM (active); in assay [5] it was 11.3 µM (active). Moreover, the Potency result in assay [6], in assay [4], in assay [8] and in assay [7] was “inactive” in each case.
In the case of `Cc1cc(C)c2c(c1)C(N(Cc1cc(C(F)(F)F)cc(C(F)(F)F)c1)c1nnn(C)n1)CCCN2CC1CCC(C(=O)O)CC1` (configuration not stated), the activation in assay [1] is 26.7%. Besides, the Potency result in [2] and in assay [6] was “inactive” in each case. The results for the Potency in assay [4] and in assay [8] were 2.82 µM (active) and 20.1 µM (active), respectively.
As to `CN(C)c1ccc(NC(=O)NS(=O)(=O)c2ccc(Cl)cc2)cc1`, the activation in assay [1] is -1.67%. Also, the Potency in assay [2] was 6.34 µM (active); in assay [3] it was 2.83 µM (active); in [8], 10.1 µM (active); in assay [5], 7.98 µM (active).
Consider `CC(NC(=O)CC(=O)O)c1nc2ccccc2c(=O)[nH]1` (configuration not stated), for which the activation in assay [1] was -5.36%. Further, the Potency result in assay [2] and in assay [6] was “inactive” throughout. Also, the Potency in assay [5] was 1.27 µM (active).
Regarding `Cc1nnc(C(=O)NC(C)(C)c2nc(C(=O)NCc3ccc(F)cc3)c(O)c(=O)n2C)o1`, the activation in [1] was 12.2% and -3.35% and -11.5%. In assay [2], the Potency is 1.59 µM (active). The Potency result in [6], in assay [4], in assay [7], in assay [5], in assay [11] and in assay [12] was “inactive” throughout. For the same compound, the Potency result in [15], in assay [13] and in [14] was “inactive” each time. Moreover, the viability in assay [9] was 118%.
Turning to `COC(=O)C1=COC(OC2OC(CO)C(O)C(O)C2O)C2C(COC(=O)/C=C/c3ccc(O)c(O)c3)C(O)C(O)C12` (configuration not stated), the activation in assay [1] is -6.25%. Also, the Potency result in [2], in [6], in assay [8] and in [5] was “inactive” in each case.
`CC1CC(=O)[C@]2(O)C(C(=O)OCCc3ccc(O)c(O)c3)=CO[C@@H](O[C@@H]3O[C@H](CO)[C@@H](O)[C@H](O)[C@H]3O)[C@H]12` (some centres not stated): the activation in assay [1] was 6.87%. For the same compound, the Potency entry in [2], in assay [6] and in assay [8] was “inactive” each time. Also, the Potency in [5] is 12.3 µM (active).
Turning to `COc1cccc(CNC(=O)Nc2nc(-c3ccncc3)cs2)c1`, the activation in [1] was -8.04%. Moreover, the values for the Potency in assay [2] and in assay [8] were 2.01 µM (active) and 5.65 µM (active), respectively. The Potency result in [6] and in [7] was “inactive” each time.
Turning to `CCOC(=O)c1cnn(-c2ccc(NC(=O)C(Cl)=C(Cl)Cl)cc2)c1C(F)(F)F`, the Potency is 19 µM (active) in assay [1]; 4.47 µM (active) in assay [2]; 4.47 µM (active) in assay [6]; 7.08 µM (active) in assay [3]; 0.634 µM (active) in assay [8]; 4 µM (active) in assay [5]. The Potency result in assay [7] was “inactive”.
On to `C=Cc1c(C)c2cc3[nH]c(cc4nc(cc5nc(cc1[nH]2)C(C)=C5CCC(=O)O)C(CCC(=O)O)=C4C)c(C)c3C=C`, for which the activation in assay [1] was -11.7% and -48.8%. Moreover, the Potency in assay [2] is 10.1 µM (active); in assay [3], 25.2 µM (active); in assay [5], 12.7 µM (active). Moreover, the Potency entry in assay [4] is “inactive”.
